High-throughput results as filed in PubChem.
This excerpt belongs to a sample that is enriched for hits.
N-glyco inh: N-linked glycosylation inhibition. actives 0.23% (n = 360,000). reporter increase, % at 12.5 µM. D54 ERlucT glycosylation luciferase reporter, 24 h; percent of 100 nM tunicamycin response;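 active means mean luciferase reporter signal, scaled so untreated is 0 and the glycosylation-blocking control 100, at or above a set limit in every replicate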;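 further: luciferase carries N-glycosylation sites so blocking glycosylation raises the light; 0% = median of neutral control wells and 100% = median of 100 nM tunicamycin wells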
PglD inh: PglD (C. jejuni) enzyme inhibition; purified PglD enzyme, DTNB colorimetric CoA detection; inhibition, % at 12.5 µM; actives 0.098% (n = 360,000); in the data active means inhibition above about 16%, passing the limit was not always enough
DENV2 CPE: DENV2-induced cell death inhibition; CPE inhibition, % at 9.99 µM; DENV2-infected cells, cytopathic effect rescue, plate reader; actives 1.7% (n = 350,000); in the data active means CPE inhibition above about 20%, passing the limit was not always enough; tested in BHK-21 cells;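 further: 0% = median of neutral control wells and 100% = median of positive control wells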
Rtt109 HAT inh: inhibitors of Candida albicans Rtt109/Vps75 histone acetyltransferase | Q5AAJ8 | purified Rtt109/Vps75, ThioGlo CoA-SH fluorescence, 4 h | inhibition, % at 34.9 µM | actives 0.16% (n = 330,000) | AID 540336;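 active means inhibition of at least 50% in every replicate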
Target sequence (Q5AAJ8 whole entry, looked up): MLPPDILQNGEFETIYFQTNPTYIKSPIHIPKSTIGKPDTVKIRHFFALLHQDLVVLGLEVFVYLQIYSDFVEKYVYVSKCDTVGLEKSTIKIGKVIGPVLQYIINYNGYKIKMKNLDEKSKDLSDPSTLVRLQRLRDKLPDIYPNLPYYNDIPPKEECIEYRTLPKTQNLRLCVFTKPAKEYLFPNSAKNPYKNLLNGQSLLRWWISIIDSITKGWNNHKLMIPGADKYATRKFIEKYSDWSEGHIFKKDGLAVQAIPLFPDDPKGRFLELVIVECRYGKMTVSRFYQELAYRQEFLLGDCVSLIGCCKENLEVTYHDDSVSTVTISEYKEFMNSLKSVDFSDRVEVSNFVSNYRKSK
Numbers without * were called inactive; ? = inconclusive; · = not tested or not shown.

SMILES | N-glyco inh | PglD inh | DENV2 CPE | Rtt109 HAT inh
C[C@@H]1CN([C@H](C)CO)C(=O)c2cc(NS(=O)(=O)c3cn(C)cn3)ccc2O[C@H]1CN(C)Cc1ccccc1 | · | -2.0 | 20.8* | ·
Cc1ccc(S(=O)(=O)Nc2ccc3c(c2)CC(=O)N([C@H](C)CO)C[C@@H](C)[C@@H](CN(C)Cc2ccc(Oc4ccccc4)cc2)O3)cc1 | · | 0.1 | 38.2* | ·
Cc1ccc(/C=C/C(=O)NCc2ccc(S(N)(=O)=O)cc2)o1 | -1.0 | · | -0.6 | 72.4*
O=C1CCC(C(=O)OCC(=O)Nc2ccc(SC(F)F)cc2)=NN1 | 1.0 | -5.3 | 29.1* | ·
COc1ccc(C(C)=O)cc1Cn1c(C)c(C(=O)NCC(C)C)sc1=O | 3.0 | -3.0 | -1.6 | ·
CCCNC(=O)C[C@H]1CC[C@@H]2[C@H](COC[C@@H](O)CN2C(=O)CC)O1 | · | 1.5 | 0.4 | ·
C[C@]12CC[C@@H]3c4ccc(O)cc4CC[C@H]3[C@@H]1CC[C@@H]2O | 0.6 | -5.0 | -2.2 | 9.5
C[C@@H]1CN([C@H](C)CO)C(=O)c2cc(NC(=O)c3ccncc3)ccc2O[C@@H](C)CCCCO[C@@H]1CN(C)S(=O)(=O)c1ccccc1 | · | -0.4 | 1.8 | ·
CN(C)C(=O)c1ccc(-c2ccccc2[C@H]2[C@@H](C#N)N(C(=O)C3CCCCC3)[C@@H]2CO)cc1 | · | · | 6.2 | ·
Cc1ccc(-n2c(SCC(=O)N3CCOCC3)nc(O)cc2=O)cc1 | 0.6 | -1.7 | 68.9* | -24.8
O=C(c1ccccc1)c1c[nH]c2ccccc12 | 0.5 | -6.0 | -3.2 | -1.6
O=C(NNCc1ccc(O)cc1)c1ccccc1Cl | -1.5 | -2.2 | 74.9* | -0.8
CCOc1ccccc1OCC(=O)O | 1.2 | -8.2 | · | 12.4
C[C@H](NC(=O)c1ncn(Cc2ccccc2)c1C(=O)N[C@@H](C)c1ccccc1)c1ccccc1 | -4.6 | 5.3 | 75.4* | 3.0
C[C@@H]1CN([C@@H](C)CO)C(=O)c2cccc(NC(=O)NC3CCCCC3)c2O[C@@H]1CN(C)C(=O)Nc1ccc(F)cc1 | · | -4.8 | ? | ·
CCCCn1c(SCC(=O)N2CC(C)CC(C)C2)nc2cc(S(N)(=O)=O)ccc21 (stereo not drawn) | 1.0 | 1.5 | · | 17.8
CCN1CCN(CCc2nc3cc(NC(=O)COc4ccc(Cl)cc4)ccc3n2C)CC1 | -2.5 | -7.5 | 25.3* | 4.8
Cc1ccc(-n2ncc3c(=O)[nH]c(SCC(=O)N4CCCC4)nc32)cc1C | 1.4 | 1.1 | 63.1* | -3.8
C[C@@H]1CN([C@H](C)CO)C(=O)c2cc(NS(=O)(=O)c3cccs3)ccc2O[C@@H](C)CCCCO[C@H]1CN(C)S(=O)(=O)c1ccc(F)cc1 | · | -0.3 | -7.0 | ·
CC(=O)N1CC2(C1)[C@@H](c1ccc(-c3ccc(F)cc3)cc1)[C@@H](CO)N2C(C)=O | · | · | 78.2* | ·
CCCN(C)C[C@@H]1OCCCC[C@@H](C)Oc2ccc(NS(=O)(=O)c3cccs3)cc2C(=O)N([C@H](C)CO)C[C@@H]1C | · | 0.6 | -4.5 | ·
OC[C@H]1[C@@H](c2ccc(-c3ccc(F)cc3)cc2)[C@H]2CN(Cc3ccncc3)CCCCN21 | · | 7.4 | 28.2* | ·
CC(C)(C)NC(=S)N1CCC(C(=O)c2ccc(F)cc2)CC1 | -3.6 | -1.1 | 0.2 | -6.8
O=C(C1CCCCC1)N1CC2(C1)[C@@H](c1ccccc1)[C@H](CO)N2C(=O)c1cccnc1 | · | · | -11.0 | ·
CNC(=O)C[C@H]1CC[C@H]2[C@H](COc3ccc(NC(=O)c4cscn4)cc3C(=O)N2C)O1 | · | 0.5 | -0.6 | ·
SMILES | N-glyco inh | PglD inh | DENV2 CPE | Rtt109 HAT inh
Cc1cccc(C)c1OCC(=O)NNC(=O)CCCn1c(=O)oc2ccccc21 | -0.2 | -1.9 | 45.1* | 5.0
Cc1ccccc1N=C1Nc2ccccc2N[C@]12C[C@H]1CCC(=O)N3CC[C@@H](C2)[C@@H]13 | -0.8 | -2.0 | 148.3* | -6.2
CCCNC(=O)N1[C@H](CO)[C@@H](c2ccccc2)C12CN(C(=O)C1CCCCC1)C2 | · | · | 84.8* | ·
Cc1ccc2[nH]c(-c3ccccc3)cc(=O)c2c1 | 16.9 | 5.1 | 111.5* | 3.2
O=C(C[C@H]1CC[C@@H]2[C@H](COC[C@@H](O)CN2S(=O)(=O)c2ccc(F)cc2)O1)N[C@@H]1CCN(Cc2ccccc2)C1 | · | -4.1 | 2.2 | ·
COc1ccc(C#Cc2ccc3c(c2)O[C@@H](CN(C)C(=O)c2ccccn2)[C@@H](C)CN([C@H](C)CO)S3(=O)=O)cc1 | · | -1.5 | 0.8 | ·
Clc1ccccc1-c1cc2nc(NCCCn3ccnc3)ccn2n1 | -1.6 | -1.1 | 31.6* | ·
O=C(c1cccnc1)N1CC2(C1)[C@@H](c1ccccc1)[C@@H](CO)N2CC1CC1 | · | · | 20.3* | ·
O=C(N[C@H]1CC[C@@H](CCNS(=O)(=O)c2ccc(Cl)cc2)O[C@@H]1CO)c1ccccn1 | · | 2.9 | 53.0* | ·
C[C@@H](NC(=O)C[C@@H]1CC[C@H]2[C@@H](COC[C@H](O)CN2C(=O)Nc2ccccc2)O1)c1ccccc1 | · | 0.6 | 113.2* | ·
COc1ccccc1C#Cc1ccc2c(c1)[C@H]1[C@H](CCN1C(=O)c1ccccc1)[C@H](CO)N2 | · | -0.1 | 3.7 | ·
O=C(c1cccnc1)N1CC2(C1)[C@H](c1ccccc1)[C@H](CO)N2C(=O)C1CCC1 | · | · | 44.3* | ·
COc1ccc([C@H]2C[C@@H](n3cc(C4CC4)nn3)[C@H](O)CN2Cc2cccs2)cc1 | -0.4 | -3.0 | 34.5* | ·
Cc1noc(C)c1NC(=O)Nc1ccc2c(c1)C(=O)N(C)[C@H]1CC[C@@H](CC(=O)N(C)C)O[C@H]1CO2 | · | -0.8 | ? | ·
C[C@@H]1CN([C@@H](C)CO)C(=O)c2cc(-c3ccccc3)cnc2O[C@H]1CN(C)C(=O)C1CCCCC1 | · | 0.3 | 50.8* | ·
C[C@@H]1CCCCO[C@H](CN(C)C(=O)Nc2cccc3ccccc23)[C@H](C)CN([C@H](C)CO)C(=O)c2cc(NS(=O)(=O)c3ccc(Cl)cc3)ccc2O1 | · | -1.5 | 58.0* | ·
